Assay results: PubChem BioAssay
Calls of active or inactive are those of the source. Unless noted, how the calls were made is not given here.

biological target: Dihydroorotate dehydrogenase (quinone), mitochondrial (Plasmodium falciparum (isolate 3D7)) (UniProt Q08210); assay: inhibition of P. falciparum DHODH – biochemical, C-terminal His tag, absorbance 600 nm, primary screen (AID 1175); settings: PfDHODH enzyme, DCIP absorbance 600 nm; higher = more signal, called active from +8 up or from −8 down;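 further: recombinant parasite enzyme with a five histidine tag at its C terminus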
Further: test concentration not given here.

Dihydroorotate dehydrogenase (quinone), mitochondrial (Plasmodium falciparum (isolate 3D7)), sequence (Q08210 whole entry, looked up): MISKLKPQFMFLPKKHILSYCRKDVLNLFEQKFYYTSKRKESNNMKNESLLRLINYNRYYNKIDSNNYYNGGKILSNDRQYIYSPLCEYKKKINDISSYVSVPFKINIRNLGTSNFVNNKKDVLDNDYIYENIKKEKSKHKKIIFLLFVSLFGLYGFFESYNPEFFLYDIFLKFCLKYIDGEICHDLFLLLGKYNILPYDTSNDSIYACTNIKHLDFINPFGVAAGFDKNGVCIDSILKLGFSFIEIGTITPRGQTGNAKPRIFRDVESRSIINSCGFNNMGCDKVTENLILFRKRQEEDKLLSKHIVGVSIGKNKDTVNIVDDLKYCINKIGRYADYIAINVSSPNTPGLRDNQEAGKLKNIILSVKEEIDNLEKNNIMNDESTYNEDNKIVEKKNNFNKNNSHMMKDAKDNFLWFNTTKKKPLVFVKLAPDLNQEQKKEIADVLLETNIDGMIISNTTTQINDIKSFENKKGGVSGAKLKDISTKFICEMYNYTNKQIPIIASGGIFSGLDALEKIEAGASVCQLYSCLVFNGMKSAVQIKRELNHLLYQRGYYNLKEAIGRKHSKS

Composite z-score, inactive:
CCOC(=O)[C@H](CC(C)C)NC(=O)CCC1CC(OC(=O)NCc2cccc3ccccc23)CC2(CCCC(COC(=O)NCCOC)O2)O1 (stereo partly drawn) -0.531
CON=C1[C@H]2CCn3c(=O)n(-c4ccccc4)c(=O)n3[C@H]2[C@H](O)[C@@H]2O[C@H]12 -0.984
CO[C@@H]1COC(=O)CC=C[C@@H](C)[C@@H]2C=C[C@H](O)[C@@H](COC(=O)CC=C[C@H]1C)O2 -0.0239
COC(=O)[C@@H]1CC[C@H](C)[C@@H](c2ccc(C)cc2)N1C(=O)c1ccc(C=NOCC[C@@H]2C=C[C@H](OC(C)=O)[C@@H](COC(C)=O)O2)cc1 1.16
CCOC(=O)CCN1C(=O)[C@H]2[C@H]3[C@H](O)[C@H](O)CC(=NOCc4ccccc4)[C@H]3CC[C@H]2C1=O 0.461
CCOC(=O)NN=C1C[C@@H](O)[C@@H](O)[C@@H]2[C@@H]3C(=O)N(c4cccc(Oc5ccccc5)c4)C(=O)[C@@H]3CC[C@H]12 -1.59
COC(=O)CC=C[C@@H](C)[C@@H](C=NOC(C)CN1CCCc2nc(C)c(C)cc21)OC (stereo partly drawn) -0.781

test system: not listed separately; assay: inhibition of PAO1 biofilm formation – strain PAO1, LB-PBS medium, absorbance 600 nm, primary screen (AID 1176); settings: P. aeruginosa PAO1 growth/biofilm, A600, 12 h; higher = more signal

z-score, inactive:
C[C@@H]1NC(=O)[C@@H](C)COC(=O)[C@H](C)NC(=O)[C@@H](C)COC1=O 0.365
C[n+]1ccc(-c2ccc(CO)cc2)cc1 -0.407
O=C1C[C@@H](O)[C@@H](O)[C@@H]2[C@@H]3C(=O)N(C[C@@H]4CCCO4)C(=O)[C@@H]3CC[C@H]12 -0.744
CCN1C(=O)[C@@H]2[C@H]3C(=CC[C@@H]2C1=O)C1(OCCCO1)[C@H]1O[C@H]1[C@H]3O 2.64
COC(=O)C=CCCc1coc(C=CCNC(=O)OC)n1 -0.27
COC(=O)CC=C[C@@H](C)[C@@H](C=NO[C@@H](C)c1cn([C@H](CO)Cc2ccccc2)nn1)NS(=O)(=O)c1ccc(C)cc1 -1.54
O=C(NN=C1C[C@@H](O)[C@@H](O)[C@@H]2[C@@H]3C(=O)N(C[C@@H]4CCCO4)C(=O)[C@@H]3CC[C@@H]12)OCc1ccccc1 0.328
CCOC(=O)C1=NO[C@@]2(C=C(Br)C3(OCCCO3)[C@H]3O[C@H]32)C1 0.356
COCCNC(=O)OCC1CCCC2(CC(OC(=O)NCc3ccc4c(c3)OCO4)CC(CCC(=O)N[C@@H](C)C(=O)OC)O2)O1 (stereo partly drawn) -0.282
COc1ccc(COC(=O)NN=C2C[C@@H](O)[C@@H](O)[C@@H]3[C@@H]4C(=O)N(c5ccc(F)cc5F)C(=O)[C@@H]4CC[C@H]23)cc1 0.307
CC(CCN1CCCc2nc(C)c(C)cc21)=NOC(C)CN1CCCCc2nc(C)c(C)cc21 (stereo not drawn) 1.3
COC(=O)CC=C[C@@H](C)[C@@H](C=NOCC[C@@H]1C=C[C@H](OC(C)=O)[C@@H](COC(C)=O)O1)OC -0.242
CC(CCN1CCCCc2nc(C)c(C)cc21)=NOC[C@@H](O)COCc1ccco1 -0.16
CCOC(=O)[C@H](Cc1ccccc1)NC(=O)CCC1CC(OC(=O)NCc2cccc3ccccc23)CC2(CCCC(COC(=O)NCc3cccc(C(F)(F)F)c3)O2)O1 (stereo partly drawn) 0.675
CCOC(=O)[C@H](CC(C)C)NC(=O)CCC1CC(OC(=O)NCCc2ccc(F)cc2)CC2(CCCC(COC(=O)NCCOc3ccccc3)O2)O1 (stereo partly drawn) -0.883
COC(=O)[C@H]1[C@@H](O)[C@@]2(O)c3ccccc3O[C@@]2(c2ccccc2)[C@@H]1c1ccccc1 -0.175
C#CCCCON=C1C[C@@H](O)[C@@H](O)[C@@H]2[C@@H]3C(=O)N(C(C)(C)C)C(=O)[C@@H]3CC[C@H]12 -0.143
CO[C@@H]1C=CCC(=O)N[C@@H](C)C(=O)OC[C@@H](OC)[C@H](C)CCCC(=O)OC[C@H]1C -0.479
CON=C[C@@H](C)[C@H](OCc1ccccc1)C(C)C 0.298
Cc1ccc(S(=O)(=O)n2c3ccccc3c3nnc(C(=O)c4ccccc4)nc32)cc1 0.523
CC(C)CON=C1C[C@@H](O)[C@@H](O)[C@@H]2[C@@H]3C(=O)N(C4CCCCC4)C(=O)[C@@H]3CC[C@H]12 -0.118
CO[C@@H]1COC(=O)CC=C[C@@H](C)[C@H](OC)COC(=O)[C@@H](C)COC(=O)CC=C[C@H]1C -0.225
COC(=O)CC=C[C@@H](C)[C@@H](C=NO[C@@H](C)c1cn([C@H](CO)Cc2ccccc2)nn1)OC -0.418
COC(=O)CC=C[C@@H](C)[C@@H](C=NOC[C@@H](O)[C@H]1O[C@@H]2OC(C)(C)O[C@@H]2[C@H]1O)NS(=O)(=O)c1ccc(C)cc1 0.453
COc1ccc(O[C@H]2C=C[C@@H](c3ccccc3)O[C@@H]2COC(=O)CCC(C)=NOC(C)CN2CCCc3nc(C)c(C)cc32)cc1 (stereo partly drawn) -0.336
CCOC(=O)NN=C1C[C@@H](O)[C@@H](O)[C@@H]2[C@@H]3C(=O)N(Cc4ccc5c(c4)OCO5)C(=O)[C@@H]3CC[C@H]12 -0.981
CC(C)=NO[C@H](C)c1cn([C@H](CO)Cc2ccccc2)nn1 0.204
CCOC(=O)[C@H](CC(C)C)NC(=O)CCC1CC(OC(=O)NCc2cccc3ccccc23)CC2(CCCC(COC(=O)NCCOc3ccccc3)O2)O1 (stereo partly drawn) -0.127
CC(C)[C@@H](OCc1ccccc1)[C@H](C)C=NOC[C@@H](O)COCc1ccco1 0.429
CCOC(=O)[C@H](CC(C)C)NC(=O)CCC1CC(OC(=O)NCc2cccc3ccccc23)CC2(CCCC(COC(=O)NCCOC)O2)O1 (stereo partly drawn) 0.226
CON=C1[C@H]2CCn3c(=O)n(-c4ccccc4)c(=O)n3[C@H]2[C@H](O)[C@@H]2O[C@H]12 0.335
CO[C@@H]1COC(=O)CC=C[C@@H](C)[C@@H]2C=C[C@H](O)[C@@H](COC(=O)CC=C[C@H]1C)O2 0.765
COC(=O)[C@@H]1CC[C@H](C)[C@@H](c2ccc(C)cc2)N1C(=O)c1ccc(C=NOCC[C@@H]2C=C[C@H](OC(C)=O)[C@@H](COC(C)=O)O2)cc1 0.888
CCOC(=O)CCN1C(=O)[C@H]2[C@H]3[C@H](O)[C@H](O)CC(=NOCc4ccccc4)[C@H]3CC[C@H]2C1=O 0.365
CCOC(=O)NN=C1C[C@@H](O)[C@@H](O)[C@@H]2[C@@H]3C(=O)N(c4cccc(Oc5ccccc5)c4)C(=O)[C@@H]3CC[C@H]12 1.05
COC(=O)CC=C[C@@H](C)[C@@H](C=NOC(C)CN1CCCc2nc(C)c(C)cc21)OC (stereo partly drawn) -0.537
